These results are taken from PubChem BioAssay (NCATS).

Experiment in all cases: qHTS profiling for inhibitors of Plasmodium falciparum proliferation (AID 504749); also: nearly all actives have a fitted effect of over 60% in size
Conditions in all cases: P. falciparum in erythrocytes, SYBR Green DNA, 72 h; series mostly up to 28.7 µM

One test relates to ICS. The method in brief: (§1)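 Fluorescence of SYBR Green-bound parasite DNA, read at 485/535 nm, served as the growth measure. Infected erythrocytes were cultured with compound 72 h; artemisinin (0.29 uM) and DMSO wells defined the normalization range.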
A further test concerns JCK. The method in brief:
as §1

The next test deals with N140. The method in brief:
as §1

Another test concerns P93_24. In a few lines: as §1
In the next test the test system is P94_40. The method in brief:
as §1

Another test has as its system PAD. The method in brief: as §1
The next test concerns PC15. The method in brief: as §1
A further test relates to PC26. In a few lines: as §1
A further test has as its system PC49. The method in brief: as §1
A further test deals with SC27B. In a few lines: as §1

Structures are written as SMILES. Results filed as inconclusive are left out. The source made the active and inactive calls. Calls follow the shape of the dose curve; as a rule, active = well fitted inhibition curve with a large enough effect; inconclusive = small, poorly fitted or top-dose-only effect; inactive = flat fitted curve, though single readings scatter.
Potency is read from the fitted curve at half-maximal effect.

Regarding `COC(=O)c1ccccc1C(=O)c1ccc(OCCN2CCCCC2)cc1`, the Potency entry with ICS, with JCK, in the test with N140, in the test on P93_24, with P94_40 and with PAD was “inactive” in each case. The Potency entry with PC15, with PC26, in the test with PC49 and with SC27B was “inactive” in each case.

For the compound `CC1CCc2cc(F)cc3c(=O)c(C(=O)O)cn1c23` (stereo not given), the Potency entry in the test on ICS, in the test on JCK, with N140, in the test with P93_24, in the test on P94_40 and in the test with PAD was “inactive” each time. Further, the Potency result in the test with PC15, in the test with PC26, with PC49 and in the test with SC27B was “inactive” in each case.

Regarding `CCCCCCCCCCCCCCCCC(C(=O)O)C(O)(CC(=O)O)C(=O)O` (stereo not given), the Potency entry in the test on ICS, in the test on JCK, in the test with N140, in the test on P93_24, in the test with P94_40 and in the test on PAD was “inactive” each time. Further, the Potency result in the test on PC15, in the test on PC26, in the test on PC49 and with SC27B was “inactive” throughout.

Regarding `O=C(NCN1CCOCC1)c1cnccn1`, the Potency entry in the test on ICS, in the test with JCK, in the test on N140, in the test on P93_24, with P94_40 and in the test on PAD was “inactive” throughout. Besides, the Potency entry in the test with PC15, in the test with PC26, in the test with PC49 and with SC27B was “inactive” in each case.

Regarding `C[N+](C)(C)CC[N+]1(C)Cc2c(Cl)c(Cl)c(Cl)c(Cl)c2C1`, the Potency entry in the test with ICS, in the test with JCK, with N140, in the test on P93_24, in the test with P94_40 and in the test on PAD was “inactive” in each case. For the same compound, the Potency entry in the test on PC15, with PC26, in the test on PC49 and in the test with SC27B was “inactive” in each case.

`COc1ccccc1OC(=O)Oc1ccccc1OC`: the Potency entry in the test with ICS, in the test with JCK, in the test on N140, in the test with P93_24, with P94_40 and in the test on PAD was “inactive” each time. The Potency entry in the test with PC15, in the test on PC26, with PC49 and in the test with SC27B was “inactive” each time.

With `C[C@H]1COc2c(C3(N)CC3)c(F)cc3c(=O)c(C(=O)O)cn1c23`, the Potency result with ICS, in the test on JCK, with N140, in the test on P93_24, in the test on P94_40 and in the test on PAD was “inactive” throughout. Further, the Potency entry in the test with PC15, in the test with PC26, in the test with PC49 and in the test on SC27B was “inactive” in each case.

As to `CCCC(O)C(CC)CO` (stereo not given), the Potency result in the test on ICS, in the test with JCK, in the test on N140, in the test on P93_24, in the test on P94_40 and in the test on PAD was “inactive” throughout. Further, the Potency entry in the test on PC15, in the test on PC26, with PC49 and with SC27B was “inactive” throughout.

With `O=C(O)c1ccc(OCCCOc2ccc(C(=O)O)cc2)cc1`, the Potency result with ICS, in the test with JCK, with N140, with P93_24, in the test with P94_40 and in the test with PAD was “inactive” throughout. In addition, the Potency entry with PC15, in the test with PC26, in the test with PC49 and in the test on SC27B was “inactive” each time.

For the compound `COC(=O)c1ccc(O)cc1`, the Potency entry in the test with ICS, with JCK, with N140, in the test with P93_24, with P94_40 and with PAD was “inactive” in each case. Moreover, the Potency result in the test with PC15, with PC26, in the test with PC49 and with SC27B was “inactive” throughout.

Turning to `O=C(O)c1ccccc1OP(=O)(O)O`, the Potency result in the test with ICS, in the test on JCK, in the test on N140, in the test with P93_24, with P94_40 and in the test with PAD was “inactive” in each case. The Potency entry with PC15, in the test on PC26, with PC49 and in the test with SC27B was “inactive” in each case.

On to `Cc1ccsc1C(=CCCN1CCC[C@@H](C(=O)O)C1)c1sccc1C`, for which the Potency entry with ICS, with JCK, with N140, in the test with P93_24, in the test with P94_40 and with PAD was “inactive” throughout. The Potency entry in the test with PC15, in the test on PC26, in the test on PC49 and in the test on SC27B was “inactive” each time.

For `O=C(O)Cc1cn(-c2ccccc2)nc1-c1ccc(Cl)cc1`, the Potency entry in the test with ICS, with JCK, in the test with N140, with P93_24, in the test with P94_40 and with PAD was “inactive” each time. Moreover, the Potency entry in the test with PC15, in the test with PC26, with PC49 and in the test with SC27B was “inactive” each time.

`C[C@@H]1O[C@@H](OC[C@H]2O[C@@H](Oc3c(-c4ccc(O)c(O)c4)oc4cc(O)cc(O)c4c3=O)[C@H](O)[C@@H](O)[C@@H]2O)[C@H](O)[C@H](O)[C@H]1O`: the Potency entry in the test with ICS, in the test with JCK, in the test with N140, in the test on P93_24, with P94_40 and in the test on PAD was “inactive” each time. Besides, the Potency result with PC15, with PC26, with PC49 and with SC27B was “inactive” each time.

On to `NS(=O)(=O)c1ccc(NC(=O)CCC(=O)O)cc1`, for which the Potency result in the test with ICS, in the test on JCK, with N140, with P93_24, in the test with P94_40 and with PAD was “inactive” in each case. For the same compound, the Potency result in the test with PC15, with PC26, in the test with PC49 and in the test with SC27B was “inactive” in each case.

On to `COc1ccc(NS(=O)(=O)c2ccc(N)cc2)nn1`, for which the Potency result with ICS, in the test on JCK, with N140, in the test with P93_24, with P94_40 and with PAD was “inactive” each time. Besides, the Potency entry in the test with PC15, in the test with PC26, in the test on PC49 and with SC27B was “inactive” each time.

With `CCCCCCCCCCCCCCCCCCO`, the Potency entry in the test on ICS, in the test with JCK, in the test on N140, with P93_24, in the test on P94_40 and with PAD was “inactive” throughout. Besides, the Potency entry in the test with PC15, in the test with PC26, in the test with PC49 and in the test with SC27B was “inactive” throughout.

For the compound `Cc1cccc(C)c1NC(=O)CC12CCCN1CCC2`, the Potency entry in the test with ICS, in the test on JCK, in the test on N140, in the test on P93_24, in the test on P94_40 and in the test on PAD was “inactive” in each case. Also, the Potency result with PC15, in the test with PC26, in the test on PC49 and with SC27B was “inactive” in each case.

Regarding `O=C(CN1CCNCC1)NC1CCCCC1`, the Potency result in the test with ICS, in the test on JCK, in the test with N140, with P93_24, with P94_40 and in the test with PAD was “inactive” in each case. Moreover, the Potency result in the test with PC15, in the test on PC26, in the test with PC49 and in the test with SC27B was “inactive” each time.

As to `CC(=O)NCc1c(I)c(NC(C)=O)c(I)c(C(=O)O)c1I`, the Potency entry with ICS, in the test on N140, in the test on P93_24, in the test with P94_40, in the test on PAD and in the test on PC15 was “inactive” throughout. Further, the Potency result in the test on PC26 and in the test with SC27B was “inactive” in each case. Also, the Potency in the test on JCK is 11.2 µM (active); in the test with PC49, 5 nM (active).

Turning to `CC(C)=CCC/C(C)=C/CO`, the Potency entry with ICS, with JCK, in the test with N140, with P93_24, in the test on P94_40 and in the test on PAD was “inactive” in each case. Besides, the Potency entry in the test on PC15, with PC26, with PC49 and in the test on SC27B was “inactive” each time.

As for `CCN(CC)CC1CCCCN1CC(=O)N1c2ccccc2C(=O)Nc2cccnc21` (stereo not given), the Potency entry with ICS, with JCK, in the test on N140, in the test with P93_24, with P94_40 and in the test with PAD was “inactive” each time. For the same compound, the Potency entry with PC15, in the test with PC26, in the test on PC49 and in the test on SC27B was “inactive” in each case.

Turning to `CC1CC(OC(=O)c2ccccc2O)CC(C)(C)C1` (stereo not given), the Potency entry with ICS, with JCK, with N140, in the test with P93_24, with P94_40 and with PAD was “inactive” in each case. Also, the Potency entry with PC15, in the test with PC26, in the test on PC49 and in the test with SC27B was “inactive” in each case.

In the case of `Cc1c(N(C)C)c(=O)n(-c2ccccc2)n1C`, the Potency entry in the test on ICS, in the test with JCK, with N140, with P93_24, in the test on P94_40 and in the test with PAD was “inactive” in each case. For the same compound, the Potency result in the test with PC15, with PC26, in the test on PC49 and with SC27B was “inactive” each time.
